Assay results taken from PubChem BioAssay AID652013 (National Center for Advancing Translational Sciences (NCATS), 2013).
Where “and” joins values, the source holds several entries; their conditions need not be identical. Equal entries are not always repeated. Calls of active or inactive are those of the source.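 Rule for the calls: active = relative NQO1 transcription at 1 µM of 250% or more; inconclusive = relative NQO1 transcription between 200% and 250%; inactive = relative NQO1 transcription under 200%.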

Assay: qHTS of Nrf2 Activators: Hit Validation in NQO-1 Induction Assay
Settings: Hepa1c1c7 cells, NQO1 mRNA qPCR, 24 h; at 1 µM; active compounds read high
Excerpt: Many diseases have some form of oxidative stress injury and ties to inflammation, causing a host of problems for the patient. The antioxidant response element (ARE) plays an important role in alleviating the harmful effects of oxidative stress. The antioxidant response element (ARE) is a transcriptional regulatory element involved in the activation of genes coding for a number of antioxidant proteins and detoxifying enzymes. These enzymes work in concert to protect tissues from oxidative insults and chemical toxicities in human hepatocytes and immune cells. The protective effects of ARE activation are primarily triggered through Nrf2 (NF-E2-related factor) binding to and activating AREs. It is known that Nrf2 controls the production of over 250 antioxidant and detoxification proteins (Hu et al., 2006), thereby protecting tissues by increasing cellular antioxidant content and suppressing inflammatory signaling pathways. The transcription factor Nrf2 is a central link between oxidative chemicals, such as phenolic antioxidants and electrophilic compounds, and the activation of ARE. Nrf2 levels are constitutively low as a consequence of its interaction with Keap1, which targets its degradation (Zipper and Mulcahy, 2002). Electrophiles react with key cysteine residues in Keap1, releasing Nrf2 and allowing its translocation to the nucleus. Once within the nucleus, Nrf2 complexes with coactivators such as p300, and binds to the AREs to induce gene transcription of cytoprotective enzymes, resulting in the prevention of toxicity. Activation of Nrf2 protects tissues by increasing cellular antioxidant content and suppressing inflammatory signaling pathways. Identifying novel and potent Nrf2 activators by using the AREc32 cell line to detect ARE activation by small molecules will lead to the identification and development of probes to study protective pathways in multiple tissues. These specific probes are essential to study the ARE pathway, and eventually to determine whether this pathway does activate genes that could protect against a host of diseases, including cardiovascular diseases, obesity, diabetes, Alzheimer's, and Parkinson's disease. This project's aim is to identify novel and potent Nrf2 activators by using the AREc32 cell line to detect ARE activation by small molecules, which will lead to the identification and development of probes to study the ARE pathway. Compounds that were identified in the primary screen were tested in this secondary assay to assess whether a hit also activates Nrf2 transcription of the target gene NQO-1. NIH Chemical Genomics Center [NCGC] NIH Molecular Libraries Probe Centers Network [MLPCN] MLPCN Grant: DK081461 Assay Submitter (PI): Curtis Klaassen, University of Kansas Medical Center
Hepac1c7 cells were seeded into 24-well plates at a density of 30,000 cells/well in 1 mL complete media per well and cultured overnight to allow attachment. Cells were treated the next day with compounds (1 uM)or positive control for 24 h. Total RNA samples were then isolated by using RNAzol B reagent (Tel-Test, Inc., Friendswood, TX) according to the manufacturer's protocol. Total RNAs were reverse-transcribed into cDNA by High Capacity cDNA Archive Kits (Applied Biosystems, Foster City, CA) and the resulting cDNA was used for real-time PCR analysis using SYBR(R) Green PCR Master Mix in a 7900HT Fast Real-Time PCR System.

Relative NQO1 transcription, inactive:
Clc1ccc2c(NCc3ccccn3)ncnc2c1 83%, O=C(Nc1cccc2ncccc12)c1ccc(Cl)cc1 136%, Cc1nc(NCc2ccco2)nc2c1C(=O)CC(C)C2 (stereo not given) 175%, COc1ccc(NC(=O)c2cc(-c3cccs3)on2)c(OC)c1 129%, O=C(Nc1ncnc2sc3c(c12)CCCCC3)c1ccco1 163% and 137%, O=C(Nc1ncnc2sc3c(c12)CCC3)c1ccco1 175%, CS(=O)(=O)c1nc(S(=O)(=O)c2ccc(Cl)cc2)c(N2CCOCC2)s1 129%, COc1ccc(NC(=O)c2cc(-c3ccco3)on2)c(OC)c1 75%, COc1ccccc1NC(=O)c1cc(Cl)nc2ccccc12 79%, COC(=O)c1c(NC(=O)c2ccccc2)sc(C(N)=O)c1C 60%
